Compound activity from PubChem.
Most compounds without a hit are left out; they make up all but 11% or so of the library.
HPGD inh: qHTS Assay for Inhibitors of HPGD (15-Hydroxyprostaglandin Dehydrogenase) | 15-hydroxyprostaglandin dehydrogenase [NAD(+)] (Homo sapiens), P15428 | purified HPGD, NADH fluorescence kinetic, PGE2 substrate | Potency, µM, hits mostly inhibitors | 150,000 tested, 4.3% active | AID 894, 2007
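NADH formation kinetics: reaction with 30 uM PGE2 and 1 mM NAD+ (final), 20 nM enzyme, Tris-HCl pH 8 with Tween 20, after 15 min compound preincubation at room temperature. Fluorescence change, last versus first of five reads.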
IMPase inh: qHTS Assay for Identifying the Cell-Membrane Permeable IMPase Inhibitors; CHO-M1 cells, IP1 accumulation, HTRF TR-FRET ratio; inhibition (IP1 accumulation), % at 46.1 µM; 120,000 tested, under 10 active; active = well fitted curve in the direction sought with a large enough effect in the signal ratio, not every such curve was filed as active; inconclusive = small, poorly fitted or top-dose-only effect, or a change in a side signal; inactive = no such curve, though single readings can be large or run the other way; the % refers to the signal ratio;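 note: cells stimulated with carbachol in lithium chloride buffer; higher means more IMPase inhibition seen as more IP1 and lower FRET ratio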
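Carbachol-driven Gq signalling in CHO-M1 cells (2000/well) generates IP1. Compounds that block IMPase raise IP1 and so reduce the FRET signal from Eu-anti-IP1 and d2-IP1 after a 10 min room-temperature lysis.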
PNC inhibitor: High Content Assay for Compounds that inhibit the Assembly of the Perinucleolar Compartment; PC3M PTB-GFP, PNC prevalence imaging, 16 h; stronger effect = lower value; activity change (PNC), negative = inhibition, % at 10 µM; 140,000 tested, 3.1% active;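 active = readout at or below -70, meaning at least 70% loss of cells showing the perinucleolar compartment, a nuclear body marking cancer cells; inconclusive = readout between -30 and a set limit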
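PC3M cells stably expressing PTB-GFP, 750–1000 cells/well, treated 16 h at 37 °C with compound (23 nl of library stock), in duplicate. After paraformaldehyde fixation and Hoechst stain, imaged at 20x; PNC prevalence scored by image analysis.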
ALDH1A1 block: qHTS Assay for Inhibitors of Aldehyde Dehydrogenase 1 (ALDH1A1); Purified ALDH1A1, NADH fluorescence, propionaldehyde substrate; Potency, µM (top dose mostly 75.3 µM), usual class: inhibitors; 220,000 tested, 7.3% active
Target sequence (P00352 whole entry, looked up): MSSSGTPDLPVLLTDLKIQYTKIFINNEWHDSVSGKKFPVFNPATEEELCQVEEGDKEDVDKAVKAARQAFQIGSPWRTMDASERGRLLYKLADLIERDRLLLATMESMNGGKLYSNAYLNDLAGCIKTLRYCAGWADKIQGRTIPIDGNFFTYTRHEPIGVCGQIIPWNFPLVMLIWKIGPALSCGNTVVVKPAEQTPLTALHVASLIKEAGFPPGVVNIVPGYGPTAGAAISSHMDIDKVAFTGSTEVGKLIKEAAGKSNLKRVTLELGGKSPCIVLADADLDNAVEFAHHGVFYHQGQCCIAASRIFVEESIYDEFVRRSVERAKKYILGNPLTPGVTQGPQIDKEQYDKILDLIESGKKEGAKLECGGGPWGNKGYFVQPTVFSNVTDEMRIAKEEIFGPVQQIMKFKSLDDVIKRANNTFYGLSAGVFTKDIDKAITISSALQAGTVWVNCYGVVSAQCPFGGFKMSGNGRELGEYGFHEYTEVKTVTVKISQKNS
IMPase Li cell: qHTS Assay for Identifying the Cell-Membrane Permeable IMPase Inhibitors: Potentiation with Lithium; CHO-M1 cells, IP1 TR-FRET (IP-One), carbachol + lithium; Potency, µM (highest dose often 59.4 µM), usual class: inhibitors; 210,000 tested, 0.35% active; AID 1457, 2008; active = well fitted inhibition curve with a large enough effect; inconclusive = small, poorly fitted or top-dose-only effect; inactive = no such curve, though single readings can be large or run the other way;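 note: IP1 builds up when IMPase is blocked and the TR-FRET signal falls; nearly all actives have a fitted effect of over 50% in size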
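Concentration–response in CHO-M1 cells, lithium-potentiated; 30 min at 37C. IP1 detected by competitive TR-FRET after 10 min lysis at RT. Hill-fitted AC50.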
Hits are given with their value; - = inactive; ? = inconclusive; . = no result shown; [ ] = another dose, or the depositor's remark. Unless noted, calls come from the whole dose curve; as a rule, active = well fitted inhibition curve with a large enough effect (not every such curve was filed as active); inconclusive = small, poorly fitted or top-dose-only effect, or another doubt; inactive = no such curve, though single readings can be large or run the other way.

SMILES	HPGD inh	IMPase inh	PNC inhibitor	ALDH1A1 block	IMPase Li cell
CC(/C=N/NC(=O)c1sc(N)nc1C)=C\c1ccccc1	.	.	.	?	-
Cc1ccc(Cc2c[nH]c(=S)s2)cc1	.	.	.	8.9µM	-
Cc1cc(C)cc(Oc2nc3c(C)cccn3c(=O)c2/C=C(\C#N)c2nc3ccccc3s2)c1	.	-	.	.	.
COc1ccc(C(=O)N[C@H](C(=O)OCc2cc(=O)oc3cc(C)ccc23)C(C)C)cc1	-	.	-	11µM	-
CC(C)NC(C(=O)Nc1cc(Cl)cc(Cl)c1)c1ccccc1 (configuration not stated)	-	-	-	11.2µM	-
COC(=O)C1CCN(c2cc(=O)n(C3CCCCC3)c(=O)[nH]2)CC1	-	-	-	?	-
Cc1cc2c(s1)CCCCC(=O)N2	-	-	-	-	-
CN(C)C=NC(=O)c1cc(C(=O)c2ccccc2)c[nH]1	.	.	.	-	-
O=C(NN=C1C2CC3CC1CC(Cl)(C3)C2)c1cccs1	.	.	.	3.2µM	-
Cc1ccc(Sc2nnc(Cc3ccccc3)c3ccccc23)cc1	-	-[1.84 µM]	-	28µM	?
CCOC(=O)n1n[n+]([O-])c2ccccc21	-	.	?	-	-
O=C(CN1C(=O)c2ccccc2C1=O)NN1C(=O)c2ccccc2C1=O	-	-	-	2.8µM	-
COc1ccc(COC(=O)NNC(=O)c2ccccc2Cl)cc1	-	-	-	?	-
CC1CCCC(C)N1C(=O)c1cc(F)c(F)cc1Cl (configuration not stated)	-	-	-	-	-
Cc1ccccc1-n1c(=O)/c(=C\c2ccco2)s/c1=C(/C#N)C(=O)Nc1ccccc1	-	-	-	20µM	-
COc1ccc(/C=N/c2oc(C)c(C)c2C#N)c(OC)c1	.	.	.	13µM	-
COC(=O)C1=C(C)N(CC2CC2)C(=O)N[C@H]1CCc1ccccc1	-	.	.	-	-
CN(C)c1ccc(C(=S)N2CCN(c3ccccc3)CC2)cc1	-	-	-	13µM	-
COc1cc(/C=C/C(=O)O)cc(OC)c1OC	?	.	.	?	-
O=c1c2ccccc2nc(N2CCN(c3ccccc3)CC2)n1Cc1ccccc1	-	-	-	?	-
CC(C)C1Cc2c(sc(NC(=S)NC(=O)c3ccccc3)c2C#N)CO1 (configuration not stated)	-	-	-	-	-
COc1ccc(-n2nnnc2-c2ccccc2)cc1	-	-	-82.5	-	-
CCc1nc(NC(C)C)c2oc3ccccc3c2n1	-	-	-93.8	?	-
O=C(c1ccc(C(=O)N2CCOCC2)s1)N1CCOCC1	20µM	-	-	-	-
O=C(COC(=O)c1ccc2c(c1)OCCO2)Nc1cccc(S(=O)(=O)N2CCOCC2)c1	.	.	.	-	-
SMILES	HPGD inh	IMPase inh	PNC inhibitor	ALDH1A1 block	IMPase Li cell
O=C(Nc1cccc(NC(=O)c2nccc3ccccc23)c1)c1ccco1	-	-	-	-	-
CCc1ccc(NC(=S)NCc2ccccc2)cc1	.	.	.	-	-
CCCCC(=O)N1CCCC(c2nc3c(nnn3Cc3cc(C)ccc3C)c(=O)[nH]2)C1 (configuration not stated)	2.2µM	-	?	?	-
CCSc1nnc([C@H](Cc2ccccc2)NC(=O)OC(C)(C)C)o1	-	-	-	?	-
CC1C(=O)N(C)C(=O)c2nc[nH]c21 (configuration not stated)	-	.	.	-	-
c1ccc(-n2ncc3c(N4CCC5(CC4)OCCO5)ncnc32)cc1	-	-	?	?	-
CCOC(=O)/C(N=Nc1c(Br)cc(Br)cc1Br)=C(\C)O	-	?	?	-	-
Cc1nc2sccn2c(=O)c1CCN1CCC(=C(c2ccc(F)cc2)c2ccc(F)cc2)CC1	-	-	-114.6	-	-
COc1cccc(NC(=O)CCN2C(=O)c3ccc([N+](=O)[O-])cc3C2=O)c1	.	.	.	-	-
CN(c1ccc(OCC(=O)N2CCCCC2)cc1)S(=O)(=O)c1cccs1	14µM	-	-	-	-
CC(=O)Nc1ccc2c(c1)nc(CCN1CCC(C)CC1)n2C	-	-	-101	?	-
COc1ccc(CCNC(=O)c2csc3c2CCCC3)cc1OC	.	.	.	-	-
CCOC(=O)c1ccccc1NC(=O)CCOc1ccccc1	.	-	.	.	.
O=C(O)c1ccc(NC(CSCc2ccccc2F)C(=O)O)c([N+](=O)[O-])c1 (configuration not stated)	-	.	-	7.94µM	-
CC(C)(C)c1ccc(SCCc2cccnc2)cc1	.	.	.	-	.
Cc1ccc(SCCC(=O)OCn2nnc3ccccc3c2=O)cc1	.	.	.	15µM	-
CN(CCO)c1cc(Sc2nc3ccccc3s2)c2nonc2c1[N+](=O)[O-]	?	-	-	25µM	-
O=C(Nc1nc2c(s1)CN(Cc1ccccc1)CC2)c1c(F)cccc1F	.	.	.	19µM	-
COc1ccc(/C=N/n2c(SC)nnc2-c2ccccc2)c(OC)c1OC	?	-	-125	?	-
CC1=Nc2ccccc2N=C(NC(=O)CSc2nnnn2-c2ccccc2)C1c1ccccc1 (configuration not stated)	-	-	?	4.5µM	-
COc1cccc2c1C(=O)c1c(O)c3c(c(O)c1C2=O)C[C@@](O)(C(=O)CO)C[C@@H]3O[C@H]1C[C@H](N)[C@H](O)[C@H](C)O1	-	.	-115	?	-
COc1ccccc1NS(=O)(=O)c1cc(NC(=S)NCCN2CCOCC2)ccc1N1CCOCC1	17.8µM	.	-	25.1µM	-
CCC1SC2=NC(C)=C(C(=O)OCC(C)C)C(/C=C/c3ccccc3OC)N2C1=O (configuration not stated)	-	-	-	-	-
Cc1ccc(Oc2ccc(-c3nc(N)nc(N)n3)cc2)cc1C	?	-	-	-	-
CCOC(=O)C1(CC2CC2)CCN(C(=O)c2cccnc2C)CC1	.	.	.	-	-
CC1CCCN(C(=O)C(C)Nc2cc(Cl)ccc2N2CCOCC2)C1 (configuration not stated)	.	.	.	10µM	-
COc1cc2c(cc1OC)-c1cc(N3CCCCCC3)nc(=O)n1CC2	?	-	-	?	-
